According to PubChem BioAssay AID2501 (Southern Research Specialized Biocontainment Screening …, 2010):
The whole screen tested about 2,200 compounds, of which about 1,200 (55%) were called active. The set was probably picked from earlier hits. Some of the results follow. Values without a mark were called inactive. No cut-off is given here; in the data, nearly all actives have IC50 up to about 92 µM.

experiment: counter assay for TAg ATPase ADP read-out – biochemical, ADP-Hunter, fluorescence, counter-screen (AID 2501); conditions: series mostly up to 100 µM; inhibition: at the top concentration;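 note: purified T antigen ATPase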;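 for inhibition: 0% = enzyme with vehicle and 100% = reference inhibitor wells; higher means more inhibition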

Row | Compound | IC50 | inhibition [%]
1 | Oc1ccc(-c2csc(Nc3ccccn3)n2)cc1O | 11.2 µM (active) | 
2 | COc1ccc(CCN(C)Cc2nc(Cc3ccc(OC)c(OC)c3)no2)cc1OC |  | -9.84
3 | Cc1ccc(C2(CCNCc3ccco3)CCOC(C(C)C)C2)cc1 (configuration not stated) |  | 23.4
4 | Cc1ccccc1NC(=O)c1cc(N)ccc1N1CCCCC1 | 5.41 µM (active) | 
5 | c1coc(-c2nnc3sc(Cc4cccs4)nn23)c1 |  | 6.69
6 | N#Cc1c(N)sc(=S)c2c1CCCCC2 |  | 22.4
7 | Cc1ccc(CNc2ccc(N3CCOCC3)cc2)cc1 | 3.89 µM (active) | 
8 | CCS(=O)(=O)c1ncc(Cl)c(C(=O)Nc2ccc(S(=O)(=O)N3CCC(C)CC3)cc2)n1 |  | -17.6
9 | COc1cc(/C=N/NC(=O)c2ccccc2O)ccc1OC(=O)CC1SC(=O)NC1=O (configuration not stated) | 33.4 µM (active) | 
10 | ClC(Cl)(c1nnnn1-c1ccccc1)c1nnnn1-c1ccccc1 |  | -14.1
11 | CS(=O)(=O)c1ccc2c(c1)SC1=NC(=O)/C(=C/c3ccco3)C(=N)N12 |  | 2.61
12 | O=C(Nc1cccc2c1CCCC2)c1ccccc1Cl |  | -13.3
13 | CCOc1ccc(CN2CCN(Cc3cccc4c3OCO4)CC2CCO)cc1 (configuration not stated) | 2.23 µM (active) | 
14 | Cc1nc2ncccn2c1-c1csc(Nc2ccc(N(C)C)cc2)n1 | 7.2 µM (active) | 
15 | Oc1ccc(N2CCN(C(c3ccncc3)c3nnnn3C3CCCC3)CC2)cc1 (configuration not stated) | 3.39 µM (active) | 
16 | Cc1ccc(C(=O)N2CCN3C(=O)c4ccccc4C23c2ccccc2)cc1 (configuration not stated) |  | -13.8
17 | COc1ccc(-n2cc(CN3CCCC3)c(-c3cccc(F)c3)n2)cc1 |  | -4.56
18 | CC(C)N1CN(c2ccccc2)C(=S)N(c2ccccc2)C1 |  | 13.2
19 | C/C(=N/NC(=O)c1cc(O)c(O)c(O)c1)c1ccc([N+](=O)[O-])cc1 |  | 25.1
20 | O=[N+]([O-])c1ccc(C2(O)CN(c3ccccc3)C3=[N+]2CCS3)cc1 (configuration not stated) |  | 0.4
21 | CCN(CC)c1ccc(NC(=O)c2cccc(F)c2)c(C)c1 | 9.01 µM (active) | 
22 | O=C(O)CSCC(=O)Nc1ccc(-c2nc3ccccc3s2)cc1 |  | -22.8
23 | O=C(c1ccco1)N1CCCC(Nc2ccc3c(c2)OCCO3)C1 (configuration not stated) | 13.5 µM (active) | 
24 | O=C(CCS(=O)(=O)c1ccc(Cl)cc1)Oc1ccc2c(c1)OCO2 | 78 µM (active) | 

Row | Compound | IC50 | inhibition [%]
25 | CCn1cnc2cc(NCc3ccc(N(C)C)cc3)ccc21 | 10.5 µM (active) | 
26 | COc1ccc(C(=O)Nc2ccc(O)c3ccccc23)cc1 | 13.1 µM (active) | 
27 | O=c1[nH]ncc(N/N=C\c2ccc(O)cc2O)c1Cl | 6.23 µM (active) | 
28 | CNC(=O)COc1ccc(C=O)cc1OC |  | 1.48
29 | Cc1cc(=O)[nH]c(N/N=C/c2c[nH]c3ccccc23)n1 | 5.41 µM (active) | 
30 | COc1ccc(N=Nc2c(N)n[nH]c2N)cc1 | 6.12 µM (active) | 
31 | CCOc1cc(/C=C2\C(=O)NN(c3ccccc3)C2=O)cc([N+](=O)[O-])c1O | 6.78 µM (active) | 
32 | COc1ccc(NC2CCCN(C(=O)c3ccc(C(C)=O)cc3)C2)cc1 (configuration not stated) | 2.06 µM (active) | 
33 | Oc1ccc(-c2csc(Nc3cccc4ccccc34)n2)cc1O | 23.6 µM (active) | 
34 | Cc1cc(N/N=C/c2ccc(O)cc2O)nc(N2CCOCC2)n1 | 22.7 µM (active) | 
35 | O=C(Nc1ccc(S(=O)(=O)N2CCCC2)cc1)N1c2ccccc2Sc2ccccc21 |  | 1.56
36 | C#CCOCCOCCOCCNc1nc(N2CCN(C(=O)CCCCCCCCCCNC(=O)[C@H]([C@@H](C)CC)n3cc(CCCCCN)nn3)CC2)nc(N2CCN(C(=O)CCCCCCCCCCNC(=O)[C@@H]([C@H](C)CC)n3cc(CCCCCN)nn3)CC2)n1 |  | -11.2
37 | O=C1ON=C(c2ccccc2)/C1=C/c1ccc(OS(=O)(=O)c2ccccc2)cc1 |  | 21.3
38 | Cc1ccc(-c2cc(C(=O)NCc3ccco3)c3ccccc3n2)o1 |  | -48.7
39 | CN(C)c1ccc(NC(=O)C(=O)C2C(=O)Nc3ccccc32)cc1 (configuration not stated) | 1.57 µM (active) | 
40 | Nc1nc2ccc(S(=O)(=O)N3CCCCC3)cc2s1 |  | -1.74
41 | CC1=C(C#N)c2nc(N)c(C#N)c(C)c2/C1=C\c1ccc(-c2ccccc2C(=O)O)o1 |  | 24.6
42 | CCCc1cc(=O)[nH]c(Nc2ccc(O)cc2)n1 | 3.17 µM (active) | 
43 | CCN(CC)c1ccc(C(=O)n2cnc3ccccc32)cc1 |  | 1.76
44 | Oc1cccc2cnccc12 | 5.53 µM (active) | 
45 | O=C(Nc1nc(-c2ccco2)c(-c2ccco2)s1)c1ccco1 |  | 6.22
46 | O=C(N/N=C/c1ccc(O)c(O)c1)N/N=C/c1ccc(O)c(O)c1 | 1.85 µM (active) | 
47 | Cc1ccccc1NS(=O)(=O)c1cc(C(=O)NCCC2=CCCCC2)ccc1C |  | -5.52
